Experimental findings from PubChem BioAssay (NCI) are described below.

The panel holds about 83,000 compounds, 20% with a hit somewhere; the sample as a whole holds those more often.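 In brief: 96-well plates, 48 h treatment, single concentration, percent growth endpoint.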 A number with no mark means an inactive call. Calls of active or inactive are those of the source. How the source made its calls: active means growth percent below 10; inactive means the rest.

In this test the test system is SNB-19 CNS. The test can be described thus: NCI-60 one-dose screen, 48 h (100 = growth as untreated, 0 = no growth, -100 = all killed). Conditions: 10 µM unless noted.
As to `C#C[C@]1(O)CC[C@H]2[C@@H]3CC=C4c5sc(N(C)c6ccccc6)nc5CC[C@]4(C)[C@H]3CC[C@@]21C`, the growth is 91.3%.

In the case of `CC(=O)c1c([Si](C)(C)C)c2cc(C#N)ccn2c1C(=O)c1ccc(Br)cc1`, the growth was 86.9%.

Turning to `O=C(CSc1nc2ccccc2c(=O)n1-c1ccc(Cl)c(Cl)c1)Nc1ccc(S(=O)(=O)Nc2ccc(Cl)nn2)cc1`, the growth was 96.3%.

As to `C#CCN(C)CCCOc1ccc(NCc2ccc(/C=C/C(=O)NO)cc2)cc1Cl`, the growth was 8.74% (active).

In the case of `O=C(NNc1nc2cc(F)cc(F)c2n2cccc12)c1cccnn1`, the growth was 21.6%.

As to `COc1ccc(/C(=N\NC(N)=S)c2ccc(Cl)cc2)cc1OC`, the growth is 24.1%.

`COc1ccc(-c2c(C(N)=O)c(N)n(Cc3nc4ccccc4[nH]3)c(=O)c2C#N)c(OC)c1`: the growth is 98.7%.

In the case of `Cc1cc(Br)ccc1-n1cc(C#N)c(N)c1C(=O)c1ccc(Br)cc1`, the growth is 96.3%.

As to `CN1CCN(Cc2ccc(NC(=O)c3cncc(C#Cc4cnc(N)nc4)c3)cc2C(F)(F)F)CC1`, the growth is 57.4%.

On to `CCOC(=O)c1c(NC(=O)c2ccc(C(F)(F)F)cc2)sc2c3c(ccc12)OCN(C)C3`, for which the growth is 26.7%.

On to `O=C1CSC(c2cn(-c3ccccc3)nc2-c2ccc(Cl)cc2)N1c1ccccc1` (stereo not given), for which the growth was 112%.

Turning to `COc1ccc(-c2c3c(cn2Cc2cccc(OC)c2)-c2oncc2CCC3)cc1`, the growth was 93.4%.

As for `C#C[C@]1(O)CC[C@H]2[C@@H]3CC=C4c5sc(Nc6ccc(C)cn6)nc5CC[C@]4(C)[C@H]3CC[C@@]21C`, the growth is -21.2% (active).

Take `CCCCCCOC(=O)c1cc(-c2ccc(F)cc2)nc2ccccc12`: the growth is 92.6%.

Turning to `CN1CCN(c2ccc(Nc3nc(NCCNS(=O)(=O)c4ccccc4)c4sccc4n3)cc2)CC1`, the growth was 98.9%.

`CN1CCN(Cc2ccc(NC(=O)c3cncc(C#Cc4cnc5ccc(O[C@@H]6CCOC6)nn45)c3)cc2C(F)(F)F)CC1`: the growth was -48.9% (active).

In the case of `CC(C)(C)Nc1nc2c(OCCc3ccccc3)cccn2c1-c1ccc([N+](=O)[O-])cc1`, the growth was 78.4%.

Turning to `N#Cc1c(-c2cccs2)cc(-c2cnccn2)nc1SCC(=O)N/N=C/c1ccc(Cl)cc1`, the growth is 105%.

As for `CN(C)CCCOc1ccc(C(=C(c2ccccc2)C2CCCC2)c2ccc(OCCCN(C)C)cc2)cc1`, the growth was -80.4% (active).

For `N#Cc1nc(-c2ccc(Cl)cc2)oc1N1CCC(S(=O)(=O)N2CCOCC2)CC1`, the growth was 92.2%.

Regarding `CC(=O)C1=C(C)NC(NNc2ccccc2)=NC1c1ccc([N+](=O)[O-])cc1` (stereo not given), the growth is 87.8%.

On to `COC(=O)c1ccc(NC2=C(Cl)C(=O)C(C)=C(C)C2=O)cc1`, for which the growth was 53.5%.

Regarding `C=C(C=O)[C@@H]1CC[C@]2(C(=O)O)CC[C@]3(C)C(CC[C@@H]4[C@@](C)(CCC#N)[C@H](C(=C)C=O)CC[C@]43C)[C@@H]12` (stereo not given in full), the growth was 62.7%.

For the compound `CCOC(=O)C1=C(C)NC(C)=C(C(=O)OC(C)C)C1c1cccc(C#N)c1` (stereo not given), the growth is 101%.

With `CC1(C)CC[C@]23CC[C@]4(C)[C@H](CC[C@@H]5[C@@]6(C)CC[C@H](NCO)C(C)(C)[C@@H]6CC[C@]54C)[C@H]2[C@H]1OC3`, the growth is 36.9%.

For `COc1ccc(C(=NNS(=O)(=O)c2ccc(C)cc2)c2ccccc2)cc1OC`, the growth was 94.6%.

Consider `COc1cccc2c1C=CC1(O2)Oc2cccc(OC)c2C=C1C` (stereo not given), for which the growth is 22.8%.

As for `Cc1csc(/N=C(N)/N=C(\N)c2cccnc2)n1`, the growth is 69.4%.

For `Cc1ccc(/C=N/Nc2nc(Nc3ccccc3)nc(Nc3ccc(S(N)(=O)=O)cc3)n2)cc1`, the growth is 77.6%.

For the compound `CCCC[n+]1ccc(SCC(=O)n2ccc3ccccc32)c2ccccc21`, the growth is 97.4%.

For the compound `O=[N+]([O-])c1ccc(NC(=S)NNC(=S)Nc2ccc(Br)cc2)cc1`, the growth was 98.6%.

As to `CCOP(=O)(OCC)OC[C@]12CCC(C)(C)CC1C1=CC[C@@H]3[C@@]4(C)CCCNC(C)(C)[C@@H]4CC[C@@]3(C)[C@]1(C)CC2` (stereo not given in full), the growth was 87%.

`CNC(=O)Nc1ccc(Nc2cc(-c3ccc(-n4cccn4)cc3)[nH]n2)c(C)c1`: the growth was 97.6%.

As for `O=C(CCCCCCNC(=O)c1csc(Br)n1)NO`, the growth is 59.7%.

Regarding `NS(=O)(=O)c1ccc(Nc2nc(N/N=C/c3ccc4c(c3)OCO4)nc(Nc3ccccc3)n2)cc1`, the growth was 55.8%.
